Screening results: PubChem, National Center for Advancing Translational Sciences (NCATS)
Most compounds without a hit are left out; they make up all but 7.5% or so of the library.
ELG1 genotox: inducers of genotoxicity in HEK293T ELG1-luciferase cells; HEK293T ELG1-luciferase reporter, luminescence, 16 h; Potency, µM (doses to about 46 µM), for inactives: at the highest dose activity change, positive = activation, hits mostly activators; 330,000 tested, 1.3% active; AID 504466; note: % of control where 0% means no effect; nearly all actives have a fitted effect of over 60% in size
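DMSO vehicle served as control against compound-treated ELG1-luciferase HEK293T cells; exposure lasted 16 hr at 37 °C and 5% CO2, followed by ONE-Glo luminescence detection after 30 min.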
FLuc modulator: firefly luciferase modulation, counter-screen for miR-21 project. P08659. Potency, µM (series often up to 57.5 µM), for the others: top-dose activity change, negative = inhibition, hits mostly inhibitors. purified FLuc, Km substrates, luminescence inhibition. 360,000 tested, 6.9% active;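 note: plate controls were vehicle for no effect and reference inhibitor for full effect; nearly all actives have a fitted effect of over 55% in size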
Target sequence (P08659 whole entry, looked up): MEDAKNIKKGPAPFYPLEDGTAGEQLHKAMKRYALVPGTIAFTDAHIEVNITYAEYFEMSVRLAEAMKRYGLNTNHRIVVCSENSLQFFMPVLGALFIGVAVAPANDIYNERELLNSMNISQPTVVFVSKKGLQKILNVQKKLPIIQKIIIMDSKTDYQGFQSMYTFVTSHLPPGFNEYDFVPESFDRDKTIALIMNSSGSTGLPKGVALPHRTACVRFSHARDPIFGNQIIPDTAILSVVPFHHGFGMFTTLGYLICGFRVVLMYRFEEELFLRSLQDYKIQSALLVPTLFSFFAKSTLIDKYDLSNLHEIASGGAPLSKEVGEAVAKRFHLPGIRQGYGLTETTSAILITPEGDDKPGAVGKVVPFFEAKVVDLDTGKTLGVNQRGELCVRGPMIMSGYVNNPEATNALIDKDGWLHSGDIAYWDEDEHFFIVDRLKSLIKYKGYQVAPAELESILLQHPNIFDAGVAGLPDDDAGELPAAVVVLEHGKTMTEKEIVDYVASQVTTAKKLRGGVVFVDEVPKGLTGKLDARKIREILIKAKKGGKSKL
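Purified P. pyralis luciferase, 10 nM final, with Km-level 10 uM D-luciferin and 10 uM ATP in 50 mM Tris acetate pH 7.5, 10 mM Mg acetate, 0.01% Tween-20, 0.05% BSA; 6-point qHTS titration about 60 µM downward; luminescence read.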
NPC1 prom act: activates the NPC1 promoter | Huh7 NPC1 promoter luciferase reporter, 24 h | Potency, µM (titrated, usually from 9.22 µM), for inactives: at the highest dose activation, usual class: activators | 320,000 tested, 2.4% active | AID 485313; note: % of control where 0% means no effect; nearly all actives have a fitted effect of over 60% in size
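Stably transfected Huh7 (NPC1 promoter→luciferase), 1500 cells/well in Opti-MEM + 10% FBS, 2 h settle, then compound 24 h at 37 °C. Luminescence after 10 min with Amplite reagent.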
SMN2 splice enh: enhancers of SMN2 splice variant expression. HEK293 SMN2-luciferase splicing reporter, luminescence, 30-36 h. Potency, µM (top dose mostly 46.1 µM), without a hit: top-dose activity change, positive = activation, usual class: activators. 210,000 tested, 2.8% active. AID 1458; note: % of control where 0% means no effect; nearly all actives have a fitted effect of over 55% in size
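qHTS luciferase splicing reporter: luminescence rises when SMN2 exon 7 is included in transfected HEK293 cells. Compound exposure lasted 30-36 h at 37C, with 4.5 mM final sodium butyrate as control, followed by a ONE-Glo read.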
KinaseGlo FLuc: blocks Kinase-Glo luciferase, a counter-screen artifact; Q27757; Kinase-Glo luciferase, ATP luminescence, 8 min; Potency, µM (highest dose often 38.3 µM), inactives show at the highest dose activity change, negative = inhibition, actives largely listed as inhibitors; 200,000 tested, 0.28% active; AID 1379; note: % is set by controls: 0 for no effect and ±100 for the full control effect; nearly all actives have a fitted effect of over 60% in size
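Compounds were added to a substrate mix at pH 7.2 (50 mM imidazole, 10 uM ATP, within the enzyme's linear range), followed by Kinase-Glo detection reagent; luminescence was measured after 8 minutes at ambient temperature.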
Rab9 prom act: activates the Rab9 promoter; Huh7 Rab9 promoter-luciferase reporter, luminescence, 24 h; Potency, µM (highest dose often 9.22 µM), inactives show top-dose activation, negative = inhibition, hits mostly activators; 320,000 tested, 2.8% active; AID 485297; note: % of control where 0% means no effect; nearly all actives have a fitted effect of over 60% in size
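Measured in stably transfected Huh7 cells bearing a Rab9 promoter–luciferase construct: 24 h compound treatment at 37 °C, followed by luminescence detection.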
Starred values were filed as active, the others as inactive; [ ] = another dose, or the depositor's remark. Calls come from the whole dose curve; as a rule, active = well fitted curve in the direction sought with a large enough effect; inconclusive = small, poorly fitted or top-dose-only effect, or another doubt; inactive = no such curve, though single readings can be large; an effect the other way counts as inactive or inconclusive. Potency is the fitted concentration of half-maximal effect.

O=C(COc1ccc(Br)cc1Cl)NC(=S)Nc1ccccn1 was read as ELG1 genotox 1.6µM*, FLuc modulator 1.1µM*, NPC1 prom act inconclusive and Rab9 prom act inconclusive.
COc1cccc(C(=O)Nc2nnc(SCC(=O)NC3CC3)s2)c1 was read as ELG1 genotox inconclusive, FLuc modulator 5.4µM*, NPC1 prom act inconclusive and Rab9 prom act inconclusive.
For Cc1ccc2c(c1)C(c1ccc(F)cc1)N(C(=O)COc1ccc(Cl)cc1Cl)CC(=O)N2 (centres undefined) the results were FLuc modulator -1% and SMN2 splice enh -2%.
Screening O=C(/C=C/c1ccco1)Nc1nc(-c2ccccc2)cs1 returned ELG1 genotox 13%, FLuc modulator 4.8µM*, NPC1 prom act 2.8µM*, SMN2 splice enh 11µM*, KinaseGlo FLuc -2% and Rab9 prom act 2.5µM*.
For CN(C(=O)c1cccc(COc2ccc(Cl)cc2Cl)c1)c1ccccc1 the results were ELG1 genotox 2.1µM*, FLuc modulator 12µM*, NPC1 prom act 0.63µM*, SMN2 splice enh 3.2µM*, KinaseGlo FLuc 1% and Rab9 prom act 1µM*.
Nc1ccccc1-c1nc2ccccc2[nH]c1=O was read as ELG1 genotox 7%, FLuc modulator 24µM*, NPC1 prom act inconclusive and Rab9 prom act inconclusive.
COc1ccc(N2C(=O)c3ccccc3C2=O)cc1 was read as ELG1 genotox 5%, FLuc modulator inconclusive, NPC1 prom act 0%, SMN2 splice enh 11%, KinaseGlo FLuc -5% and Rab9 prom act 0%.
For CC(=O)Nc1nc2c(s1)C(=O)NCCC2 the results were ELG1 genotox -1%, FLuc modulator 2%, NPC1 prom act -2%, SMN2 splice enh 1%, KinaseGlo FLuc 0% and Rab9 prom act -4%.
C/C(=N\OCC(=O)Nc1ccccc1C(=O)O)c1cccs1 was read as ELG1 genotox 2%, FLuc modulator 21µM*, NPC1 prom act 13% and Rab9 prom act 16%.
Clc1cnc(N/N=C/c2cccs2)c(Cl)c1 was read as ELG1 genotox inconclusive, FLuc modulator 9.5µM*, NPC1 prom act 2.2µM*, SMN2 splice enh inconclusive, KinaseGlo FLuc -8% and Rab9 prom act 4µM*.
For O=C(c1ccccc1)c1ccc2ccccc2n1 the results were ELG1 genotox 17%, FLuc modulator inconclusive, NPC1 prom act 18%, SMN2 splice enh -13%, KinaseGlo FLuc -4% and Rab9 prom act 19%.
Screening O=C(O)c1cc(N/N=C/C=C/c2ccccc2[N+](=O)[O-])ccc1Cl returned ELG1 genotox inconclusive, FLuc modulator 19µM*, NPC1 prom act 1.4µM* and Rab9 prom act 3.5µM*.
`N#Cc1c(NC(=O)c2ccccc2)sc2c1CCC2` gave ELG1 genotox 2.9µM*, FLuc modulator 2.7µM*, NPC1 prom act inconclusive, SMN2 splice enh 2.2µM*, KinaseGlo FLuc -6% and Rab9 prom act 0.63µM*.
`O=C(Nc1ccc2ccccc2c1)[C@H]1C[C@@H]1[C@H](NP(=O)(c1ccccc1)c1ccccc1)c1ccccc1` gave SMN2 splice enh -16% and KinaseGlo FLuc 3%.
Screening Cc1cccc(NC(=O)NC2CCCCCCC2)c1 returned ELG1 genotox inconclusive, FLuc modulator 11µM*, NPC1 prom act 1.6µM* and Rab9 prom act 3.5µM*.
For CNC(=S)N/N=C/c1cccc(OCc2ccccc2F)c1 the results were ELG1 genotox inconclusive, FLuc modulator 4.8µM*, NPC1 prom act 13%, SMN2 splice enh 1%, KinaseGlo FLuc -13% and Rab9 prom act 18%.
CC(C)(O)C(=O)N=Nc1c(O)[nH]c2ccccc12 was read as ELG1 genotox inconclusive, FLuc modulator inconclusive, NPC1 prom act inconclusive, SMN2 splice enh inconclusive, KinaseGlo FLuc -11% and Rab9 prom act inconclusive.
Screening CC(=O)c1ccc(NC(=O)CSc2nc(-c3cccc(F)c3)nc3c2c(=O)n(C)c(=O)n3C)cc1 returned FLuc modulator -3%.
For COc1ccc2nc(N/C(N)=N/C(=S)Nc3c(C)cccc3C)nc(C)c2c1 the results were ELG1 genotox -3%, FLuc modulator -9%, NPC1 prom act -14%, SMN2 splice enh -6%, KinaseGlo FLuc -4% and Rab9 prom act -6%.
Screening O=C(N/N=C/c1ccccn1)c1cccc(NC(=O)c2ccccc2Cl)c1 returned ELG1 genotox 9%, FLuc modulator 17µM*, NPC1 prom act 3% and Rab9 prom act 15%.
Screening NC(=S)N/N=C1/CCSc2ccc3ccccc3c21 returned ELG1 genotox -10%, FLuc modulator 2%, NPC1 prom act 0%, SMN2 splice enh -17%, KinaseGlo FLuc 0% and Rab9 prom act -16%.
`COC(=O)CNC(=O)COC(=O)/C=C/c1ccc2ccccc2n1` gave ELG1 genotox 7%, FLuc modulator inconclusive, NPC1 prom act 1%, SMN2 splice enh 3%, KinaseGlo FLuc -1% and Rab9 prom act -2%.
`COC(=O)c1ccc(C(=O)Nc2nc3cc(N)c(C)cc3s2)cc1` gave ELG1 genotox 2%, FLuc modulator -11%, NPC1 prom act 2% and Rab9 prom act -4%.
Cc1ccc(CNC(=O)C2CCN(Cc3nc(-c4ccccc4C)oc3C)CC2)cc1 was read as FLuc modulator -17% and SMN2 splice enh 5%.
`Cc1ccc(NC(=O)CCCNC(=O)c2ccc(Cl)cc2)nc1` gave ELG1 genotox inconclusive, FLuc modulator inconclusive, NPC1 prom act 16% and Rab9 prom act 25%.
`Cc1ccn2cc(-c3cccc(S(=O)(=O)N4CC(C)OC(C)C4)c3)nc2c1` (centres undefined) gave ELG1 genotox 0%, FLuc modulator inconclusive, NPC1 prom act -2% and Rab9 prom act -11%.
Screening Cc1[nH]c2ccccc2c1C(=O)CSC(=S)N1CCCCC1 returned ELG1 genotox inconclusive, FLuc modulator 9.5µM*, NPC1 prom act inconclusive, SMN2 splice enh 8.9µM*, KinaseGlo FLuc -6% and Rab9 prom act inconclusive.
`CCCOc1ccc(/C=N/Nc2ccccc2[N+](=O)[O-])c(O)c1` gave ELG1 genotox inconclusive, FLuc modulator 0.11µM*, NPC1 prom act inconclusive, SMN2 splice enh -95%, KinaseGlo FLuc 8.9µM* and Rab9 prom act inconclusive.
Screening Cc1ccc(-c2cc(C(=O)O)c3cc(Br)ccc3n2)o1 returned ELG1 genotox -4%, FLuc modulator 11µM*, NPC1 prom act 5%, SMN2 splice enh 19%, KinaseGlo FLuc -2% and Rab9 prom act 4%.
